Most compounds without a hit are left out; they make up all but 21% or so of the library.
Pf growth 96h = inhibits malaria parasite growth, 96 h | Potency, µM (doses to about 28.7 µM), for the others: top-dose activity change, negative = inhibition, most hits filed as inhibitors | P. falciparum luciferase reporter growth, 96 h | AID 504834 | 6.9% of 320,000 active; also: potency is read from the fitted curve at half-maximal effect; % is scaled to controls: 0 for no effect and ±100 for the full control effect
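Delayed-death screen, second-generation endpoint: infected erythrocytes, 2% hematocrit, 0.05% parasitemia final; 96 hours at 37 C, 5% CO2; luciferase detection reagent; luminescence decrease equals reduced growth.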
Pf growth 48h = P. falciparum growth inhibition at 48 hours (one generation); P. falciparum luciferase growth in erythrocytes, 48 h; 5.9% of 310,000 active; Potency, µM (top dose mostly 28.7 µM), for the others: at the highest dose activity change, negative = inhibition, most hits filed as inhibitors; AID 504832; also: potency is read from the fitted curve at half-maximal effect; % is scaled to controls: 0 for no effect and ±100 for the full control effect
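Parasite viability was followed by luminescence of a genomically integrated firefly luciferase. Cultures held 0.1% parasitemia at 2% hematocrit (final), incubated under 5% CO2 at 37 C.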
AMA1 RON2 block = disrupts binding of P. falciparum AMA1 to RON2 | AlphaScreen AMA1-biotinylated RON2 peptide binding | 0.2% of 360,000 active | Potency, µM (doses to about 58.2 µM), without a hit: at the highest dose activity change, negative = inhibition, actives largely listed as inhibitors;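 also: potency is read from the fitted curve at half-maximal effect; 0% = vehicle wells and -100% = peptide control; nearly all actives have a fitted effect of over 45% in size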
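AMA1 (3D7) with his tag at 25 nM final met compounds first, then biotinylated RON2 peptide at 25 nM; detection used donor plus acceptor beads, 10 µg/mL apiece, read by AlphaScreen after 30 min at room temperature.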
HCV inhibitor = HCV inhibition. Huh7.5.1 HCVcc-Cre infection, luciferase reporter, 44 h. Potency, µM (doses to about 41.8 µM), without a hit: at the top dose activity change, negative = inhibition, most hits filed as inhibitors. 3.4% of 340,000 active. AID 651820; also: potency is read from the fitted curve at half-maximal effect; % is scaled to controls: 0 for no effect and ±100 for the full control effect
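Cells (1,000/well) were plated 4 h before compound, then infected with HCVcc-Cre virus (~0.5 moi). After 44 h further culture, infection was read as luciferase luminescence following a 15 min substrate incubation at room temperature.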
CHX counter = affects cycloheximide protein synthesis inhibition readout, counter-screen; max response, %; cell reporter, cycloheximide protein synthesis inhibition counterscreen; 12% of 300,000 active; in the data active = max response mostly above about 13%, no sharp cut-off; inactive = mostly below about 14%; also: read at 38.3 µM for the half of the compounds with a filed dose; 0% is about no effect
Shiga inhibitor = blocks Shiga toxin action in Vero cells. 9.2% of 290,000 active. AID 2315. inhibition, % at 38.7 µM. Vero cells, Shiga toxin protein synthesis inhibition reporter; in the data active = inhibition mostly above about 28%, no sharp cut-off; inactive = mostly below about 43%; also: 0% is about no effect
An asterisk follows results filed as active; [ ] = dose if it differs, or a comment. Unless noted, calls follow the shape of the dose curve; as a rule, active = well fitted curve in the direction sought with a large enough effect; inconclusive = small, poorly fitted or top-dose-only effect, or another doubt; inactive = no such curve, though single readings can be large; an effect the other way counts as inactive or inconclusive.

O=C(Nc1cccc(N2CCCC2)c1)c1cccs1 was read as Pf growth 96h -5.2%, Pf growth 48h inconclusive, AMA1 RON2 block -6.7%, HCV inhibitor -16.6%, CHX counter 27.5* and Shiga inhibitor 71.9*.
Screening CCN(C(=O)c1ccco1)c1nnc(-c2cccnc2)s1 returned Pf growth 96h inconclusive, Pf growth 48h 60.6%, AMA1 RON2 block 2.0%, HCV inhibitor -7.6%, CHX counter 33.7* and Shiga inhibitor 74.7*.
For Cc1ccc(/C=N/n2c(-c3cccc(Cl)c3)n[nH]c2=S)o1 the results were Pf growth 96h 16.8%, Pf growth 48h 54.9%, AMA1 RON2 block 60.7%, HCV inhibitor 9.7%, CHX counter -1.6 and Shiga inhibitor 7.9.
Screening COc1cccc(CNC(=O)CCC2CCCN(C(=O)Cc3ccccc3F)C2)c1 (centres undefined) returned Pf growth 96h 12.7%, Pf growth 48h -4.5%, AMA1 RON2 block -18.3%, HCV inhibitor 5.6%, CHX counter 4.8 and Shiga inhibitor 23.4.
Cc1cc(=O)[nH]c(SCCOc2ccc3c(c2)CCC3)n1 was read as Pf growth 48h 16.4%, AMA1 RON2 block 8.2%, HCV inhibitor 7.8%, CHX counter 14.1 and Shiga inhibitor 7.8.
Cc1ccccc1Oc1cc(NC(=O)CCCn2nc(C)c([N+](=O)[O-])c2C)cc([N+](=O)[O-])c1 was read as Pf growth 96h 14.7µM*, Pf growth 48h inconclusive, AMA1 RON2 block -7.5%, HCV inhibitor inconclusive, CHX counter -0.8 and Shiga inhibitor -14.0.
Screening Cc1occc1C(=O)N/N=C/C1=C(N2CCOCC2)C(=C\c2ccc(Cl)cc2Cl)/CC1 returned Pf growth 96h -17.4%, Pf growth 48h 5.0%, AMA1 RON2 block 14.7%, HCV inhibitor inconclusive, CHX counter 16.0* and Shiga inhibitor active.
Screening COc1ccc(C2=CCN3CCCCC3C2)c(-c2ccc(OC)c(OC)c2)c1 (centres undefined) returned AMA1 RON2 block 7.3% and HCV inhibitor inconclusive.
Screening CCc1ccc(-c2cc(C)no2)cc1S(=O)(=O)N1CCCN(Cc2ccc(F)cc2)C1 returned Pf growth 96h inconclusive, Pf growth 48h inconclusive, AMA1 RON2 block -2.6%, HCV inhibitor 10µM*, CHX counter 1.2 and Shiga inhibitor -7.2.
For CCCCC(=O)N/N=C(/C)C1=C(C)C(C)(C)OC1=O the results were Pf growth 96h 2.5%, Pf growth 48h 3.3%, AMA1 RON2 block 9.7%, HCV inhibitor 5.8%, CHX counter -2.3 and Shiga inhibitor -6.0.
Screening COc1ccc(-c2cc(C(=O)Nc3cccc(S(=O)(=O)NCc4ccco4)c3)c3ccccc3n2)cc1OC returned Pf growth 96h inconclusive, Pf growth 48h 2.08µM*, AMA1 RON2 block -1.1%, HCV inhibitor inconclusive, CHX counter 21.0* and Shiga inhibitor 41.0.
`CC(C)N1CCc2c(sc(NC(=O)c3ccc(C(=O)c4ccccc4)cc3)c2C(N)=O)C1` gave Pf growth 96h inconclusive, Pf growth 48h 13.1µM*, AMA1 RON2 block inconclusive, HCV inhibitor inconclusive, CHX counter 4.7 and Shiga inhibitor -4.5.
Screening N#CC1(c2ccccc2)CCN(S(=O)(=O)c2ccc(OC(F)(F)F)cc2)CC1 returned Pf growth 96h inconclusive, Pf growth 48h -25.9%, AMA1 RON2 block -4.3%, HCV inhibitor -20.4%, CHX counter 11.6 and Shiga inhibitor 40.2.
For COc1ccc2nc(Cl)c(C=O)c(N3CCOCC3)c2c1 the results were AMA1 RON2 block 17.3%.
`COc1cc(/C=N/NC(=O)c2ccncc2)ccc1OCC(=O)Nc1ccccc1` gave Pf growth 96h 0.5%, Pf growth 48h 8.2%, AMA1 RON2 block 32.9%, HCV inhibitor -7.2%, CHX counter 30.3* and Shiga inhibitor 56.1*.
COc1ccc(NC(=O)/C(=C/c2cccnc2)NC(=O)c2cccs2)cc1 was read as Pf growth 96h 4.15µM*, Pf growth 48h -6.3%, AMA1 RON2 block 2.7%, HCV inhibitor 7.9%, CHX counter -0.4 and Shiga inhibitor -4.6.
`NC(COCc1ccccc1)c1csc(NC(=O)Nc2cccc(Cl)c2)n1` (centres undefined) gave AMA1 RON2 block 17.4%.
Oc1ccccc1-c1nnc(COc2ccccc2)o1 was read as Pf growth 96h -23.6%, AMA1 RON2 block 19.0%, HCV inhibitor -0.2%, CHX counter 26.7* and Shiga inhibitor 39.8.
COc1ccc(S(=O)(=O)n2nc(OC(=O)c3ccc(C)cc3)cc2N)cc1 was read as Pf growth 48h -4.5%, AMA1 RON2 block -7.4%, HCV inhibitor -4.4%, CHX counter 27.4* and Shiga inhibitor 56.0.
COc1ccc(C(C(=O)NCCC(C)C)N(CCO)C(=O)c2snc(C(N)=O)c2N)cc1 (centres undefined) was read as Pf growth 96h inconclusive, Pf growth 48h -18.8%, AMA1 RON2 block -2.3%, HCV inhibitor 12.3%, CHX counter -2.6 and Shiga inhibitor -17.8.
`C/C(=N\Nc1ccc(C(=O)O)cc1)c1ccc(Cl)s1` gave Pf growth 96h inconclusive, Pf growth 48h 147.5%, AMA1 RON2 block -6.9%, HCV inhibitor 16.0%, CHX counter 40.3* and Shiga inhibitor 61.6*.
For Cc1cc(C(=O)CN2C(=O)NC3(CCCc4sccc43)C2=O)c(C)n1-c1ccc(Cl)cc1 (centres undefined) the results were Pf growth 96h inconclusive, Pf growth 48h 9.28µM*, AMA1 RON2 block -12.6%, HCV inhibitor -25.8%, CHX counter 0.6 and Shiga inhibitor -3.7.
`COc1ccc(NC(=S)NC(=O)c2ccccc2Cl)cc1` gave Pf growth 96h inconclusive, Pf growth 48h 100.0%, AMA1 RON2 block 26.8%, HCV inhibitor 3.4%, CHX counter 38.2* and Shiga inhibitor 96.3*.
CN(C)c1ccc(NC(=O)C2C3C=CC(C3)C2C(=O)O)cc1 (centres undefined) was read as Pf growth 96h inconclusive, Pf growth 48h 2.62µM*, AMA1 RON2 block -9.4%, HCV inhibitor 10.0%, CHX counter 19.7* and Shiga inhibitor 66.4*.
`CC1=C(C(=O)N2CCCCCC2)CC(CC(=O)NCCN2CCOCC2)C(=O)N1CCC1=CCCCC1` (centres undefined) gave AMA1 RON2 block -15.2%.
For Cc1ccccc1C(=O)O/N=C(\N)c1cccc([N+](=O)[O-])c1 the results were Pf growth 96h inconclusive, Pf growth 48h -35.4%, AMA1 RON2 block -1.4%, HCV inhibitor -22.0%, CHX counter 65.4* and Shiga inhibitor 99.5*.
Screening Cc1cc(/C=N/n2c(COc3ccccc3C)nc3ccccc3c2=O)c(O)c([N+](=O)[O-])c1 returned Pf growth 96h inconclusive, Pf growth 48h 3.29µM*, AMA1 RON2 block inconclusive, HCV inhibitor inconclusive, CHX counter 62.4* and Shiga inhibitor 57.2*.
For COc1ccc2cc(C3(C)NC(=O)N(CC(=O)NCC(F)(F)F)C3=O)ccc2c1 (centres undefined) the results were Pf growth 96h -1.2%, Pf growth 48h -7.3%, AMA1 RON2 block 0.5%, HCV inhibitor -29.7%, CHX counter -4.9 and Shiga inhibitor -2.6.
O=C(COc1ccc(Cl)cc1)NCCNc1ccc([N+](=O)[O-])cc1 was read as Pf growth 96h 3.2%, Pf growth 48h 19.1%, AMA1 RON2 block -4.3%, HCV inhibitor 0.1%, CHX counter -1.9 and Shiga inhibitor -3.4.
Screening CCOC1=CC2=C(C(=O)C(Cl)=CC2=O)[C@@H]2CN(S(=O)(=O)c3ccc(C)cc3)[C@@H](c3ccccc3)[C@H]12 returned AMA1 RON2 block -22.4%.
